Source: ChEMBL document CHEMBL1157539, “Thousands of chemical starting points for antimalarial lead identification” (Nature, 2010)

Legend:
Assay type in all cases: functional
Plasmodium falciparum [1] = test: GSK_TCMDC: Inhibition of Plasmodium falciparum 3D7 in whole red blood cells, using parasite LDH activity as an index of growth. Test compounds present at 2uM
Plasmodium falciparum [2] = test: GSK_TCMDC: Inhibition of Plasmodium falciparum Dd2 in whole red blood cells, using parasite LDH activity as an index of growth. Test compounds present at 2uM
HepG2 = test: GSK_TCMDC: Percent inhibition of human HepG2 cell line. Test compounds present at 10uM.

| SMILES | Inhibition (Plasmodium falciparum [1]) [%] | Inhibition (Plasmodium falciparum [2]) [%] | Inhibition (HepG2) [%] |
| --- | --- | --- | --- |
| CC(CN1CCN(C)CC1)C(=O)Nc1cccc(-c2ccc(-c3nc4cc(F)ccc4[nH]3)cc2)c1 (configuration not stated) | 100 | 98 | 10 |
| Cc1ccccc1C1CCN(C2CCC(NC(=O)/C=C/c3cccc(Cl)c3Cl)CC2)CC1 (configuration not stated) | 94 | 23 | 74 |
| CC(CCNc1c2ccccc2nc2ccccc12)N1CCN(C)CC1.Cl (configuration not stated) | 100 | 0 | 25 |
| Cc1cccc2nc(-c3ccc(-c4ccc(NC(=O)Nc5ccsc5)cc4)s3)[nH]c12 | 100 | 88 | 74 |
| CCCc1cc(=O)[nH]c(-n2nc(C)cc2NC(=O)CC(c2ccccc2)c2ccccc2)n1 | 97 | 88 | 39 |
| COc1cccc2c(N/N=C/c3cccc([N+](=O)[O-])c3)ccnc12 | 100 | 47 | 12 |
| Cc1noc(-c2ccc(O)cc2O)c1-c1ccc2c(c1)OCCCO2 | 100 | 99 | 8 |
| O=C(Nc1cccc(-c2cccc(-c3nc4cc(C(F)(F)F)ccc4[nH]3)c2)c1)c1csnn1 | 99 | 37 | 45 |
| CC(C)(C)c1ccc(CN2CCC(CNC(=O)c3cc(-c4cccc(F)c4)cs3)C2)cc1.O=C(O)C(F)(F)F (configuration not stated) | 100 | 55 | 32 |
| Cc1ccc(NC(=O)c2ccc(CN3CCCN(Cc4cccc(C#N)c4)CC3)cc2)cc1F.O=C(O)C(F)(F)F | 98 | 19 | 49 |
| O=C(Cn1c(SCc2cccc(F)c2F)cc(=O)c2ccccc21)N(CCn1ccnc1)Cc1ccc(-c2ccc(C(F)(F)F)cc2)cc1 | 100 | 94 | 20 |
| CCN(CC)Cc1cc(Nc2c3ccc(Cl)cc3nc3cccc(OC)c23)ccc1O.Cl | 100 | 98 | 8 |
| Cc1cc(OC(C)C(=O)N2CCc3ccccc32)ccc1Cl (configuration not stated) | 89 | 54 | 20 |
| O=C(Nc1ccc(S(=O)(=O)NCCCN2CCOCC2)cc1)c1cc(-c2ccccc2)[nH]n1 | 82 | 29 | 16 |
| COc1ccc(C=Cc2cc(=N)c3ccccc3[nH]2)cc1.I | 93 | 16 | 38 |
| CCCCCCN1CCN(Cc2cccc(NC(=O)c3cc4ccccc4o3)c2)CC1.O=C(O)C(F)(F)F | 93 | 83 | 20 |
| COc1ccc(-n2ccnc2SCC(=O)Nc2cc(C)ccc2C)c(OC)c1 | 94 | 93 | 2 |
| COc1ccc2[nH]ccc(=NN=Cc3cccc(Cl)c3)c2c1 | 100 | 99 | 1 |
| CC(Sc1nnc(-c2cccs2)[nH]1)C(=O)c1c[nH]c2ccccc12 (configuration not stated) | 94 | 58 | 0 |
| O=C(Nc1ccc(Cn2nc(Cl)c(N3CCNCC3)cc2=O)cc1)Nc1ccc(-c2ccccc2)cc1.O=C(O)C(F)(F)F | 97 | 49 | 99 |
| CCNc1cc(C(=O)N[C@@H](Cc2ccccc2)[C@H](O)CNC(C)(C)CSCC(C)C)cc(N2CCCC2=O)c1 | 100 | 97 | 0 |
| CC(C)(C)c1ccc(C(=O)Nc2cccc(Nc3c(C(=O)NCc4cccc(C(F)(F)F)c4)cnc4c(O)cccc34)c2)cc1.O=C(O)C(F)(F)F | 83 | 79 | 40 |
| O=C(COc1cccc([N+](=O)[O-])c1)Nc1ccc(-c2nc3ccccc3[nH]2)cc1 | 99 | 5 | 12 |
| C(=N\Nc1nccc2sc(-c3cccnc3)cc12)/c1cccnc1 | 98 | 54 | 5 |
| CN(Cc1ccc(-c2ccc(C(F)(F)F)cc2)cc1)C(=O)Cn1c(CCc2cccc(F)c2F)cc(=O)c2ccc(OCCCN3CCCCC3)cc21.O=C(O)C(O)C(O)C(=O)O | 100 | 90 | 79 |

| SMILES | Inhibition (Plasmodium falciparum [1]) [%] | Inhibition (Plasmodium falciparum [2]) [%] | Inhibition (HepG2) [%] |
| --- | --- | --- | --- |
| CC(Sc1nc(-c2ccccc2)c(-c2ccccc2)o1)C(=O)NC1CC1 (configuration not stated) | 94 | 91 | 13 |
| CS(=O)(=O)NCCCNCc1cccc(-c2ccc(-c3nc4ccccc4[nH]3)s2)c1.O=C(O)C(F)(F)F | 90 | 0 | 24 |
| Cc1cc(-c2ccc(CNCCc3cccs3)cc2)ccc1S(=O)(=O)NCc1ccccc1.O=C(O)C(F)(F)F | 94 | 0 | 28 |
| Nc1nc(N)c2c(ccc3c2ccn3Cc2ccc(F)cc2)n1 | 97 | 96 | 66 |
| CC1(C)NC(N)=NC(=N)N1OCOc1ccc(Cl)cc1.Cl | 94 | 96 | 68 |
| COc1ccc(CN(C)CCCc2ccc(NC(=O)c3cccc4c(=O)c5cccc(F)c5[nH]c34)cc2)cc1OC | 100 | 94 | 100 |
| N#Cc1ccc(-c2nc3c(N4CCCC4)cccc3n2CCNCc2ccccc2)cc1.O=C(O)C(F)(F)F | 100 | 99 | 2 |
| Cn1c(Cc2ccccc2)nnc1Sc1ccc(C#N)c([N+](=O)[O-])c1 | 93 | 29 | 0 |
| O=C(Cc1c[nH]cn1)Nc1cccc(-c2ccc(-c3nc4cc(F)ccc4[nH]3)cc2)c1 | 100 | 84 | 4 |
| CCNc1cc(C)nc(Nc2ccc(NC(=O)c3ccc(OC)c(OC)c3)cc2)n1 | 100 | 65 | 19 |
| Cc1cc(N(CCCN(C)C)Cc2cc(F)cc(F)c2)nc(Nc2ccc(Cl)cc2)n1 | 99 | 97 | 37 |
| O=C(/C=C/c1ccc(Cl)cc1)NCCCCCN1CCCC(C(=O)Nc2ccc(Cl)c(Cl)c2)C1 (configuration not stated) | 96 | 3 | 27 |
| CC(=O)O.CCC[C@@H]([C@@H](CC1CCCCC1)C(=O)N[C@H](C(=O)Nc1nccc(N)n1)C(C)(C)C)N(O)C=O | 96 | 82 | 25 |
| Nc1nccc2ccc(-c3cccnc3)cc12 | 97 | 95 | 9 |
| Cc1cc(NCCCCCCCCNc2cc(C)nc3ccccc23)c2ccccc2n1.Cl | 100 | 0 | 59 |
| O=C(Cc1c[nH]cn1)Nc1cccc(-c2ccc(-c3nc4cc(F)ccc4[nH]3)s2)c1 | 100 | 94 | 4 |
| COc1c(C2CCN(CCCCNC(=O)c3ccc(-c4ccc(Cl)cc4)c(OCCN(C)C)c3)CC2)ccc2c1CCCC2 | 100 | 86 | 100 |
| O=C(N[C@@H](CC1CCCCC1)C(=O)NCCN1CCCC1)c1ccc(O)c(-c2ccc(Cl)c(Cl)c2)c1 | 99 | 99 | 16 |
| O=C(NCCc1cccc(F)c1)c1cc(Br)cc(N2CCN(c3ccncc3)CC2)c1.O=C(O)C(F)(F)F | 100 | 86 | 34 |
| CCOC(=O)CCCc1cc(NC2CCN(C)CC2)nc(Nc2ccc(OC)cc2)n1 | 99 | 17 | 41 |
| Cc1ccc2sc(N3CCN(C(=O)c4ccc([N+](=O)[O-])o4)CC3)nc2c1C | 90 | 86 | 0 |
| CC(C)c1ccc(S(=O)(=O)Nc2cccc(CCN3CCC(N4CCCCC4)CC3)c2)cc1 | 100 | 35 | 37 |
| N#Cc1ccc(-c2ccc(C(=O)NCCCCN3CCC(n4cnc5ccccc54)CC3)cc2)cc1 | 94 | 2 | 15 |
| Cl.N=C(N)Nc1nccc(NCc2ccccc2)n1 | 88 | 48 | 95 |
